# In PubChem BioAssay AID588333 (National Center for Advancing Translational Sciences (NCATS), 2011):
# Active and inactive are the calls of the source.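 Rule for the calls: active = compounds that kill cultured T. brucei parasites with a half-maximal potency under 200 micromolar; inactive = compounds with no measurable potency.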
# Assay: Confirmatory Assay to Find Inhibitors of T. brucei phosphofructokinase: T. brucei in vitro Parasite Assay
# Conditions: T. brucei brucei culture viability, Alamar Blue, 72 h
# From the text: Various species of the protozoan family Trypanosomatidae are responsible for a range of serious human diseases in tropical and subtropical areas of the world. […] Many of the disorders caused by trypanosomatids are fatal if left untreated, but most currently used drugs are inefficient and toxic. […] Oxidative metabolism involving the mitochondrial tricarboxylic acid cycle and oxidative phosphorylation are repressed in these parasites, and recent RNA interference (RNAi) experiments have shown that even partial depletion of certain individual glycolytic enzymes can lead to the death of cultured parasites. One such glycolytic enzyme, phosphofructokinase (PFK), catalyzes the formation of fructose-1,6-bisphosphate (F1,6BP) and ADP from fructose-6-phosphate (F6P) and ATP, and in many metabolic circumstances makes an important contribution to the control of flux through the glycolytic pathway. As a specific glycolytic target, PFK is particularly attractive as it catalyzes the first irreversible step in glycolysis, and structural and kinetic studies have shown very substantial and essential differences from corresponding host enzymes, allowing for the discovery of parasite-selective inhibitors. Selected active compounds were additionally tested in a well-validated in vitro parasite assay to determine the relative potencies of lead compounds against live T. brucei cultures. H Chemical Genomics Center [NCGC] NIH Molecular Libraries Probe Centers Network [MLPCN] MLPCN Grant: MH092153-01 Assay Submitter (PI): Malcom Walkinshaw, University of Edinburgh
# Dilutions of T. brucei brucei were incubated in modified Iscove's cell culture medium (supplemented with 10% FBS, 0.05 mM bathocuproine sulfonate, 1.5 mM L-cysteine, 1 mM hypoxanthine, 0.2 mM 2-mercaptoethanol, 1 mM sodium pyruvate and 0.16 mM thymidine) with titrations of compound for 72 hours. The cell density is adapted so that after 72 hours of incubation, the cells are at the end of the logarithmic growth phase (~5x104 tryps/mL). General morphology and motility were recorded after incubation, and Alamar Blue dye was added as a fluorescent marker of viability (ex530/em590) and read on a fluorescent plate reader following 4 hrs of incubation at 37 degrees C. The results of this assay were used to prioritize medicinal chemistry efforts in conjunction with the human cell toxicity assay to give a measure of relative parasite/host toxicity ratio.
Compound,Potency,outcome
O=C(Cc1ccc(Cl)c(Cl)c1)Nc1ccc(S(=O)(=O)Nc2ccon2)cc1,16.3 µM (active),
Cc1cc(NS(=O)(=O)c2ccc(NC(=O)Cc3ccc(Cl)c(Cl)c3)cc2)no1,26.8 µM (active),
O=C(Cc1ccc(Cl)c(Cl)c1)Nc1ccc(S(=O)(=O)Nc2ccc(C(=O)O)cc2)cc1,,inactive
O=C(Cc1ccc(Cl)c(Cl)c1)Nc1ccc(S(=O)(=O)Nc2cccc(C(=O)O)c2)cc1,105 µM (active),
COc1ccc(CC(=O)Nc2ccc(S(=O)(=O)Nc3cc(C)on3)cc2)cc1OC,,inactive
Cc1cc(NS(=O)(=O)c2ccc(NC(=O)Cc3ccc(Cl)c(Cl)c3)cc2)on1,157 µM (active),
Cc1cc(NS(=O)(=O)c2ccc(NC(=O)Cc3ccc(Cl)c(F)c3)cc2)no1,38.9 µM (active),
